Results published in the supplement of paper PMC6555819.

tested on: VDR:RXRa (NR concentration 270 nM, RXRa partner concentration 90 nM); test: PBM binding z-score (relative to random genomic background probes); higher = stronger binding; sequences stand for … in GC…GCGATTGACAGCGTAGAATGAAGG
Method: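 Protein-binding microarray (Agilent 4x180K custom design, double-stranded 60-nt probes: 5' GC cap, 34-nt variable region, 24-nt constant primer region; full probe sequence given). Purified or IVT nuclear receptor:RXRα heterodimers (3:1 NR:RXRα, mostly 270:90 nM) or homodimers were incubated for 1 h in PBS with 2% milk and no ligand, then detected with Alexa488 antibodies. Fluorescence from o1-orientation probes (~5 replicates averaged) was converted to z-scores against 500 random hg19 background probes. Variable regions are seed direct-repeat (DR0–DR5) sites, all their single-nucleotide variants and half-site ablations.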

Row | Sequence | PBM binding z-score
1 | TGAATGAGGTTAAAGATCAGGAAACGTGGCGTCG | 1.95
2 | CCGACTGGGGCAGAAAGGTAACCATACCATCCGG | -0.526
3 | ATATGAAGGTTAAGGGTCATTCAGGTTGGTTCGC | 6.02
4 | AGAATAAGGTTATTAAGATCAGGGAATTGCGGTC | 1.95
5 | CGTCCAAGGTCAAGGTCTGTGAAAGAGACTCGAA | 3.73
6 | CCTATTAGTTGACCTTAAGGGCAACCGAAGCTCG | 3.66
7 | TCTTGTAGATCAATAGAGGTTAAGCAAGTGCGCT | 2.4
8 | CGTCCAAGGTCAATCCTAGGTCAGTGAAAGCATT | 4.96
9 | ATATTTAGGTTAAGGGTCATTCAGGTTGGTTCGC | 5.46
10 | AGAATGAGGTTTAGATCAGGGAAACAGAATACAT | -0.225
11 | TCTCGGAGGACTCGAAGGTCAGAGCTTTCCAGAG | 0.759
12 | GCTATTAGTTGAAATGGCAACCGAATGATTCTCG | -0.304
13 | TCATATAGGTAAATTCTAGGTGAAAGTCCGATCT | 1.14
14 | GCTGCTAGGTCAACTAATGGTCAGCTAAAGCTCG | 1.35
15 | CCTGCTAGGTCAATGATCAGCTAAAGCAGCTCGC | 0.447
16 | CCTACTGGGCGAAAAAGGTCATTGATGCCGATAA | 4.21
17 | CCGACTGGGGCAAGGCTACCATAACGCACAGCCA | -0.501
18 | AGAATGAGGTTATTAAGATTAGGGAATTGCGGTC | 1.29
19 | CGAACTAGGTCTTTGACAGGACAGTGAATAGTAA | -0.318
20 | TCTGCTAGGTCAGTTGGTCAGCTAACGAGCTGCC | 0.166

Row | Sequence | PBM binding z-score
21 | TTACTAAGGTGAGCTGAGGTCGTTGATCCAACTC | 4.42
22 | CCGACTGGGGCAAAGATTACCATACTCAGTACGA | -0.618
23 | TCATATAGGTAAACAGGTGAAATTCCGTAAGTTA | 1.35
24 | TCGAGTAGGTTACCAATGGGGCATTCATCTTTCT | 0.117
25 | GCTGCTAGGTCAGGTTGGTCAGGTAACGGGTACG | 0.625
26 | CGTCCATGGTCAGCAGGTCAGTGAAAGCGACGTG | 0.0484
27 | TCATATAGGTAAAAGGTGCAAGTCGGTGTGGTAA | 1.09
28 | TCATATAGGTAATACAGGTGATAGTCGGCATCTA | 1.04
29 | CGTCCAAGGTCACAGGTCAGTGAAGAGATGACGG | 4.91
30 | GCTCGGAGGACAAGGTCGGAGCTTTGTCCGTAGA | -0.159
31 | CCAGACAGGTGAAAGGTAACTCAATCTGGTACGC | 0.936
32 | CAAACTAGGTCAAGAGGTCAAAGACCGCTTCCCG | 5.93
33 | TTTTGTAGATCAAAGGTTAAGAAAGCCGAAGCCT | 1.41
34 | CCTACTGGGCCACAGGTCATTGATTCCAATGCTC | 1.99
35 | TTGAGTAGGTTACCAATGGGGCATTCAGCTTTCT | 0.365
36 | CCTACTGGGCCGAAGGTCATTGATTCCAATGCTC | 2.51
37 | CGAACTAGGTCTAGGACAGTGAATCTCCGCACGC | -0.692
38 | TCTAGTTGGTGAAAGGTCACACACTCGAAATGCG | 4.89
39 | AGAACCAGGGCAATGAGTTGATAGCACGGGTGGC | 3.6
40 | ATCTCTAGGTATAGATAGTTCAGTGAATGCAAAT | 0.666
